In PubChem BioAssay AID1476 (National Center for Advancing Translational Sciences (NCATS), 2009):
Several values for one entry are separate records, joined by “and”; a condition that tells them apart may be missing. Equal values may be shown once. About 4,500 (2.2%) of roughly 200,000 compounds were called active. Roughly 12% stayed inconclusive and do not appear here. Calls follow the shape of the dose curve; as a rule, active = well fitted inhibition curve with a large enough effect; inconclusive = small, poorly fitted or top-dose-only effect, or effect the other way; inactive = flat fitted curve, though single readings scatter. The sample as a whole holds a higher share of actives than the screen did. The source holds several records for some structures; these can differ, active in one and inactive in another.
Also: nearly all actives have a fitted effect of over 40% in size.
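For max response, negative = inhibition in this document: plate controls were enzyme without inhibitor for no effect and buffer without enzyme for full effect.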
Potency is read from the fitted curve at half-maximal effect.

What follows are compounds tested against Cruzipain (Trypanosoma cruzi) (UniProt P25779) (assay: qHTS Assay for Promiscuous and Specific Inhibitors of Cruzain (without detergent)). Conditions: purified cruzain, Z-FR-AMC fluorescence, no detergent.
Sequence of Cruzipain (Trypanosoma cruzi) (P25779 123-467 limits assumed): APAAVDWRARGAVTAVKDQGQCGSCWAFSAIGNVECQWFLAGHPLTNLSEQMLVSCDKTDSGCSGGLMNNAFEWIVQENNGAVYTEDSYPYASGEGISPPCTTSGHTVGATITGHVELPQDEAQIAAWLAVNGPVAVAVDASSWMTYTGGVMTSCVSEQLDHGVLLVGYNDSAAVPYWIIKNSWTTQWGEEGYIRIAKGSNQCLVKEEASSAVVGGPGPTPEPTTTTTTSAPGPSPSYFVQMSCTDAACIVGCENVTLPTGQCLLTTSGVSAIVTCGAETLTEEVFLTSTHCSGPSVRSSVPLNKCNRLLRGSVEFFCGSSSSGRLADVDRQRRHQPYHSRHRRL
Outline: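 Detergent-free condition (0.00005% Triton X-100) in acetate buffer pH 5.5 with DTT. 1.5 nM enzyme and compound were pre-mixed 15 min, then 2 uM Z-FR-AMC substrate added; reaction progress from fluorescence change between first and third reads (60 s).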
`COc1ccc(C2CC(=O)n3c(nc4ccccc43)S2)cc1OC` (stereo not given) was tested, and the max response, negative = inhibition was 0.892% (inactive). With `COc1ccc(N2C(=O)NC(NS(=O)(=O)c3ccc(Cl)cc3)(C(F)(F)F)C2=O)cc1` (stereo not given) the max response, negative = inhibition was -4.66% (inactive). For `COc1ccccc1OCCNc1cc(N2CCOCC2)ccc1[N+](=O)[O-]`, the max response, negative = inhibition was 26.2% (inactive). `CCOC(=O)C1CCN(C(=O)CSc2c3c(nc4ccc(Cl)cc24)CCCC3)CC1` was tested, and the max response, negative = inhibition was -19.6% (inactive). With `Cc1ccc(S(=O)(=O)c2nc(-c3cccs3)oc2N2CCCCC2)cc1` the max response, negative = inhibition was 3.47% (inactive). With `COCCCNC(=S)NC(=O)c1ccc([N+](=O)[O-])cc1` the max response, negative = inhibition was -9.94% (inactive). In the case of `Cc1cccc(OCCCC(=O)Nc2sc3c(c2C(N)=O)CCC(C)C3)c1` (stereo not given), the max response, negative = inhibition is reported as 14.1% (inactive). For `Cc1noc2ncnc(NCc3ccccc3Cl)c12`, the max response, negative = inhibition was -9.31% (inactive). `Cc1ccc(C)c(OCC(=O)Nc2sc3c(c2C#N)CCCC3)c1C` was tested, and the max response, negative = inhibition was -0.311% (inactive). With `CCOc1ccc(NC(=O)CSc2ncnc3c2sc2ccccc23)cc1` the Potency was 25.1 µM (active) and the max response, negative = inhibition was -8.47% (inactive). In the case of `Oc1c(Cl)cc(Cl)c(Cl)c1Cc1c(O)c(Cl)cc(Cl)c1Cl`, the Potency is reported as 31.6 µM (active) and 25.1 µM (active) and the max response, negative = inhibition is reported as -18.2% (inactive). `O=C(O)c1ccc(NC(=O)c2cccs2)cc1` was tested, and the max response, negative = inhibition was -2.86% (inactive). `O=C(CCn1c(=O)c2sccc2n(Cc2ccc(F)cc2)c1=O)NCc1ccc2c(c1)OCO2` was tested, and the max response, negative = inhibition was 2.68% (inactive). With `CCOC(=O)Cn1c(N)c(C(=O)OC)sc1=S` the max response, negative = inhibition was -4.92% (inactive). For `CCC(=O)N1CCc2cc(S(=O)(=O)NC(C(=O)NCCc3ccc(C)cc3)C(C)C)ccc21` (stereo not given), the max response, negative = inhibition was -12.9% (inactive). For `Cc1oc2ncnc(N3CCOCC3)c2c1C(=O)NCCc1ccccc1`, the max response, negative = inhibition was 3.49% (inactive). `Cc1cccc(C(=O)OCC(=O)Nc2sc3c(c2C#N)CCC3)c1` was tested, and the Potency was 25.1 µM (active). In the case of `Fc1cccc(-n2ncc3c2ncn2nc(-c4ccccc4Cl)nc32)c1`, the max response, negative = inhibition is reported as -11.9% (inactive). For `Cc1nn(C)c2c1c(C(F)(F)F)cc(=O)n2C(C)C(=O)NCc1ccc(Cl)cc1` (stereo not given), the max response, negative = inhibition was -3.11% (inactive). In the case of `COc1ccc(C(=O)c2c(C)oc3cc([N+](=O)[O-])c(O)c([N+](=O)[O-])c23)cc1`, the max response, negative = inhibition is reported as -3.8% (inactive). With `COc1cc(OC)c(N(C)C(=O)c2cc3c(=O)oc4ccccc4c3s2)cc1Cl` the max response, negative = inhibition was 6.95% (inactive). In the case of `COc1ccc(NC(=O)CSc2nccn2Cc2ccc3c(c2)OCO3)cc1`, the max response, negative = inhibition is reported as -5.6% (inactive). In the case of `COc1ccc2ncc3c(-c4ccc(C)c(C)c4)nn(CC(=O)NC4CCCC4)c3c2c1`, the max response, negative = inhibition is reported as 1.87% (inactive). In the case of `O=C(Cn1cc(SCc2ccccc2)c2ccccc21)N1CCCCC1`, the max response, negative = inhibition is reported as -0.659% (inactive). For `COc1ccc(Nc2cc(=O)oc3ccccc23)cc1`, the max response, negative = inhibition was -23.8% (inactive). For `O=C(OCN1C(=O)c2ccccc2C1=O)/C(=C\c1ccco1)NC(=O)c1ccccc1`, the Potency was 0.398 µM (active). With `O=C(NCCc1ccccc1)/C(=C\c1ccc([N+](=O)[O-])cc1)NC(=O)c1ccccc1` the max response, negative = inhibition was -28.6% (inactive). `COCC(C)n1c(SCc2ccc(C(=O)OC)o2)nc2ccccc2c1=O` (stereo not given) was tested, and the max response, negative = inhibition was 12.5% (inactive). With `COC(=O)CN(C(=S)Nc1ccc(Cl)cc1)C1CC(=O)N(c2ccc(OC)cc2)C1=O` (stereo not given) the max response, negative = inhibition was -5.17% (inactive). `CC(NC(=S)Nc1ccc(S(N)(=O)=O)cc1)c1ccc2c(c1)OCO2` (stereo not given) was tested, and the max response, negative = inhibition was -22.3% (inactive). With `COc1ccccc1/C=C/C1=NC(=C\N(C)C)/C(=O)O1` the max response, negative = inhibition was -2% (inactive). In the case of `CC(=O)c1cccc(NC(=O)CSc2nc3c(c(=O)[nH]2)CCC3)c1`, the max response, negative = inhibition is reported as -3.06% (inactive). With `COCCN(CCOC)S(=O)(=O)c1ccc(C(=O)Nc2nc3c(s2)CCc2ccccc2-3)cc1` the max response, negative = inhibition was -1.58% (inactive). `Clc1ccccc1CSc1nnc(-c2ccco2)c(-c2ccco2)n1` was tested, and the Potency was 15.8 µM (active). In the case of `O=C(c1ccc2c(c1)N(Cc1ccc(Cl)cc1)C(=O)c1ccccc1S2(=O)=O)N1CCCCC1`, the max response, negative = inhibition is reported as 0.0442% (inactive). For `COc1ccc2cc(CNc3ccc(OC)c(OC)c3)c(=O)n(CC(=O)Nc3ccccc3F)c2c1`, the max response, negative = inhibition was 13.9% (inactive). With `Cc1ccccc1-c1nc(SCC(=O)N(C)c2ccccc2)c2c(=O)n(C)c(=O)n(C)c2n1` the max response, negative = inhibition was 8.08% (inactive). In the case of `Cc1nnc(NCc2ccccc2)c2c1nnn2Cc1ccc(F)cc1`, the max response, negative = inhibition is reported as 10.1% (inactive). For `Cc1ccc2c(c1)c1c(c(=O)n(-c3ccccc3)c(=O)n1CC(=O)c1ccc(Cl)cc1)n2C`, the max response, negative = inhibition was 12.5% (inactive). `CCCCOc1ccc(NC(=O)c2cc3c(n(-c4ccc(Cl)cc4)c2=O)CCCC3=O)cc1` was tested, and the max response, negative = inhibition was 7.21% (inactive). For `Cc1cccc(N=C2NC(=O)/C(=C/c3cn(C)c4ccccc34)S2)c1`, the Potency was 31.6 µM (active). In the case of `COc1ccc2oc(-c3ccc(C)c(NC(=O)c4sc5ccccc5c4Cl)c3)nc2c1`, the max response, negative = inhibition is reported as -7.77% (inactive). For `CC1=C(C(=O)N2CCN(c3cccc(C(F)(F)F)c3)CC2)C2(CCCCC2)OC1=O`, the max response, negative = inhibition was -13.5% (inactive). `CCOC(=O)c1sc(=S)n2c1[nH]c(=O)c1ccc(C(=O)OC)cc12` was tested, and the Potency was 25.1 µM (active). In the case of `COc1cc(-c2nnn(CC(=O)NCc3ccccc3)n2)cc(OC)c1OC`, the max response, negative = inhibition is reported as 25.6% (inactive). For `Cc1ccc(NS(=O)(=O)c2ccc3c(c2)CC(=O)N3)cc1Cl`, the Potency was 15.8 µM (active). With `CCc1ccc(NC(=O)CSc2nc3c([nH]c4ccccc43)c(=O)n2-c2cccc(OC)c2)cc1` the Potency was 12.6 µM (active). With `Cc1ccc(/C=N/NC(=O)C2=NNC(c3ccccc3)(c3ccccc3)C2)c(O)c1` the Potency was 20 µM (active). In the case of `Cc1ccc(-c2nnc(Nc3cccc(Br)c3)c3ccccc23)cc1S(=O)(=O)NCC1CCCO1` (stereo not given), the max response, negative = inhibition is reported as -20.7% (inactive). With `COc1ccccc1CNC(=O)CCn1c(=O)c2ccccc2n(CC(=O)Nc2ccc(Br)cc2F)c1=O` the max response, negative = inhibition was -7.67% (inactive). In the case of `O=C(CSCc1cnn(-c2ccccc2)c1-n1cccc1)NCc1ccc(Cl)cc1`, the max response, negative = inhibition is reported as 5.64% (inactive). In the case of `Cc1onc(-c2ccc(F)cc2F)c1C(=O)Nc1cccc(C(F)(F)F)c1`, the max response, negative = inhibition is reported as -6.18% (inactive). For `CCc1c(C)sc(NC(=O)C2c3ccccc3Oc3ccccc32)c1C(=O)OC(C)C`, the max response, negative = inhibition was -24.3% (inactive).
